The source made the active and inactive calls.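 How the source made its calls: active means fitted half-maximal concentration AC50 at or below ten times the highest valid tested dose, with signal falling as DNA is displaced (actives reach about 34 µM in these data); inconclusive means flat fit at moderate signal loss, or poor fit quality; inactive means the rest, including signal rising instead of falling.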
Assay: DNA intercalators displacing acridine orange, dose response, artefact control for KSHV LANA DNA-binding inhibitor project, biochemical, fluorescence polarization, cherry-picked samples, set 2 (AID 504727)
Settings: AC50: Acridine orange-DNA displacement

| SMILES | AC50 |
| --- | --- |
| N#C/C(=C\c1ccc(-c2ccccc2[N+](=O)[O-])o1)C(N)=O | inactive |
| CN(C)/C=N/c1nc2nccc(-c3ccc(Cl)cc3)n2n1 | inactive |
| O=C(O)CCN1C(=O)/C(=C\c2ccc(-c3nc4ccccc4s3)o2)SC1=S | inactive |
| COc1ccc(/C=C/C(=O)NC(=S)Nc2ccc(S(N)(=O)=O)cc2)cc1 | inactive |
| Cc1noc(C)c1CSCC(=O)Nc1nc2c(F)cc(F)cc2s1 | inactive |
| O=C(O)C1Nc2c(O)cc(Cl)c([N+](=O)[O-])c2C2C=CCC12 (stereo unspecified) | inactive |
| O=C(Cn1nc(Cc2ccncc2)c2ccccc2c1=O)N1CCN(C(=O)c2ccco2)CC1 | 4.26 µM (active) |
| Cc1noc(C)c1C(=O)N1CCN(c2ccc(OCc3ccccc3)cc2)CC1 | inactive |
| Cc1cc(/C=N/Nc2ccc([N+](=O)[O-])cn2)c(C)n1-c1cccc(C(=O)O)c1 | inactive |
| COc1ccc(OCC(=O)N2CCN(c3cccc(C(F)(F)F)c3)CC2)cc1 | inactive |
| CCOC(=O)[C@H]1[C@H]2COc3cc(OC)ccc3[C@@H]2N2C(=O)CN(Cc3ccc(OC)cc3)C(=O)[C@@]12C | inactive |
| O=S(=O)(NCc1cccnc1)c1ccc(Cl)s1 | inactive |
| Cn1c(=O)c(N)c2c3c(c(Br)ccc31)C(=O)c1ccccc1-2 | 2.99 µM (active) |
| COc1ccc(/C=N/NC(=O)c2ccc3nc[nH]c3c2)c(OC)c1 | inactive |
| O=C(O)c1ccc2c(c1)[C@@H]1C=CC[C@@H]1[C@H](c1ccccn1)N2 | inactive |
| CC(Sc1nc(-c2ccco2)nc2c1c(=O)n(C)c(=O)n2C)C(=O)O (stereo unspecified) | inactive |
